Values joined by “and” are separate entries in the source; they are usually repeats but may differ in a detail not shown here. Equal values may be shown once. About 1,200 (0.35%) of roughly 340,000 compounds were called active.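 The calls were made as follows: active = potentiation over 3 SD above the plate norm (cut at about 30% in these data); inactive = the rest.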 The list comes from a sample in which actives are over-represented; it also holds similar structures and randomly drawn compounds. A structure can be active in one record and inactive in another.
molecular target: D(2) dopamine receptor (Homo sapiens) (UniProt P14416); assay: HTS Assay for Positive Allosteric Modulators of the Human D2 Dopamine Receptor: Primary Screen for Potentiators; settings: HEK293 T-REx D2, calcium flux, EC20 dopamine potentiation; at 10 µM; stronger effect = higher value; also: 0% is about no effect
Sequence (P14416 whole entry, looked up): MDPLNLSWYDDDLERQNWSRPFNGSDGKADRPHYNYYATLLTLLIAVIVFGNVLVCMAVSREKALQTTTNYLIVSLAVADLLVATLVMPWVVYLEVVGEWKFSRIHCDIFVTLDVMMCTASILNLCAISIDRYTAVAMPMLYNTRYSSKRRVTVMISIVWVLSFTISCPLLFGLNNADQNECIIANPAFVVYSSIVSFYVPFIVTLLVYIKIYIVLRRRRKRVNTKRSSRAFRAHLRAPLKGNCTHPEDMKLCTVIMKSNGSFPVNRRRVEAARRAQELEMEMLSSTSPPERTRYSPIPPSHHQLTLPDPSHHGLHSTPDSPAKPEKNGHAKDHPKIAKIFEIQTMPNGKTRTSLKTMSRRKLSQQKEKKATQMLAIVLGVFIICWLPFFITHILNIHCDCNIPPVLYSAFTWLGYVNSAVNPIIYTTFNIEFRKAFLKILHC
How it was run: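 Tetracycline-induced HEK293 T-REx cells force-coupled to calcium signalling expressed D2; compounds were pin-added after a 10 s baseline, read kinetically 180 s, then an EC20 dopamine challenge followed with a further 180 s calcium read.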

Structure (SMILES)	potentiation
CC(C)(C)NS(=O)(=O)c1ccc(NC(=O)NC2CCCCC2)cc1	38% (active)
CCN(CC)S(=O)(=O)c1ccc2[nH]cc(C(=O)NCCc3ccccc3)c(=O)c2c1	-2.89% (inactive) and 46.8% (active)
Cc1ccc(C(=O)CSc2nc3ccccc3c(=O)n2N)o1	2.64% (inactive)
CCN1CCN(c2ccc(NC(=O)c3cnccn3)cc2)CC1	-0.266% (inactive)
COc1ccccc1-c1cc(C(=O)N2CCCCC2)no1	-22.4% (inactive)
COc1cc(OC)c(C(=O)OCC(=O)N2CC(=O)Nc3ccccc32)cc1OC	35.4% (active)
CCOC(=O)c1cn[nH]c1NC(=S)Nc1ccccc1	3.61% (inactive)
COc1cccc(CNC(=O)CCC(=O)N2CC3CCCN3c3ccccc32)c1 (centres undefined)	-3.32% (inactive)
Cc1ccc(O)c(NC(=O)CCS(=O)(=O)c2nc(-c3ccc4c(c3)OCO4)cc(C(F)(F)F)n2)c1	5.96% (inactive)
CCOC(=O)Cc1csc(NC(=O)CSc2ccc(Br)cc2)n1	-0.963% (inactive)
Cc1ccc(NC(=O)c2oc3ccccc3c2NC(=O)Cc2cccs2)cc1	-10% (inactive)
COc1ccc(Cn2ccnc2SCC(=O)Nc2ccc3c(c2)OCO3)cc1	1.53% (inactive)
COc1ccc(C(=O)OCC(=O)N2CC(=O)Nc3ccccc32)cc1Br	-9.38% (inactive)
CCOC(=O)C1CCN(c2ncnc3c2oc2ccc(Br)cc23)CC1	34.7% (active)
O=C(NCCCN1CCN(c2cccc(Cl)c2)CC1)c1nnc(Cc2ccc(F)cc2Cl)o1	-20.3% (inactive)
CCN(CC)S(=O)(=O)c1ccc2c(c1)N(CC(=O)NCc1ccccc1)C(=O)CS2	-1.87% (inactive)
COc1cccc(-c2nc(CS(=O)(=O)CC(=O)N3CCN(c4cc(C)ccc4C)CC3)c(C)o2)c1	20.2% (inactive)
COc1ccc(S(=O)(=O)N2CCC(C(=O)NCc3ccco3)CC2)cc1C	6.74% (inactive)
O=C(CCn1c(=O)c2ccccc2n(Cc2ccc(Cl)cc2)c1=O)NCc1ccc2c(c1)OCO2	-11.6% (inactive)
CCc1nn(CC(=O)Nc2cccc(C)c2C)c(=O)c2cc3sccc3n12	8.71% (inactive)

Structure (SMILES)	potentiation
CCn1c2ccccc2c2cc(NC(=O)COc3ccc(C)cc3C)ccc21	-13% (inactive)
O=C(Nc1ccc(S(=O)(=O)N2CCCCC2)cc1)c1cnccn1	30.4% (active)
Cc1ccc(C)c(Oc2c(C(F)(F)F)oc3c(CN4CCN(C)CC4)c(O)ccc3c2=O)c1	-2.95% (inactive)
Cc1n[nH]c(=O)nc1N/N=C/c1cccs1	36.2% (active)
COCCCNC(=S)NNC(=O)C(O)(c1ccccc1)c1ccccc1	-5.53% (inactive)
Cc1ccc(S(=O)(=O)NCCC(=O)Nc2cccc(S(N)(=O)=O)c2)cc1C	-4.48% (inactive)
CCCCc1nn2c(=O)cc(COC(=O)c3ccccc3NC(=O)C(C)(C)C)nc2s1	9.21% (inactive)
Cc1cc2c(=O)n(C)c(SCC(=O)c3cc4ccccc4o3)nc2s1	30.1% (active)
Cc1cccc(NC(=O)C2CCN(S(=O)(=O)c3c(C)noc3/C=C/c3ccco3)CC2)c1	2.71% (inactive)
C=CCn1c(SCn2nnc3ccccc3c2=O)nnc1-c1ccc(Cl)cc1	3.09% (inactive)
COc1ccc(C(C)=O)cc1CSc1nc2nc(C)cc(C)n2n1	34.5% (active)
Cc1ccc2c(=O)c(C(=O)c3ccc(F)cc3)cn(CC(=O)NC3CCCCC3)c2n1	-9.33% (inactive)
COc1cccc(CSc2nc3nc(C)cc(C)n3n2)c1	-5.34% (inactive)
CCOc1cc2c(cc1OCC)C(C(=O)O)C(c1ccc(OC)c(O)c1)N(C)C2=O (centres undefined)	-25.6% (inactive)
CCOc1ccc(NC(=S)N2CCCCCC2)cc1	30.1% (active)
Cc1sc2nc(CC(N)=O)[nH]c(=O)c2c1-c1ccccc1	9.95% (inactive)
CCCN(CC(=O)Nc1ccccc1OC)C(=O)CCC(=O)c1ccc(F)cc1	30.4% (active)
CN(C(=O)CSc1nnc(Nc2ccccc2)s1)C1CCS(=O)(=O)C1 (centres undefined)	-2.37% (inactive)
COc1cccc(NC(=O)C2C(c3ccccc3)C2(Cl)Cl)c1 (centres undefined)	-7.1% (inactive)
CC(=O)NCCC(=O)Nc1cc(S(=O)(=O)N2CCCCC2)ccc1Oc1cccc(C)c1	-0.184% (inactive)

Structure (SMILES)	potentiation
Cc1cccc(N2CCN(S(=O)(=O)c3ccc4[nH]c5c(c4c3)CCCCC5)CC2)c1C	2.56% (inactive)
O=C(Nc1ccc(Br)cc1)c1cc2nc(-c3ccccc3)cc(-c3ccccc3)n2n1	-4.38% (inactive)
Cc1c(NC(=O)Nc2ccccc2Cl)sc(=S)n1C	37% (active)
CCc1nn(CC(=O)N2CCN(c3cccc(C(F)(F)F)c3)CC2)c(=O)c2cc3occc3n12	4.66% (inactive)
CCOC(=O)c1c(C)nc(-c2ccccc2)nc1NC(=O)C(C)C	32.3% (active)
Cc1ccc(C2C=C(c3ccc(Cl)cc3)Nc3nc(NC(=O)CCC(=O)O)nn32)cc1 (centres undefined)	5.1% (inactive)
COc1cc(Cl)c(NC(=O)C(NS(=O)(=O)c2cccs2)C(C)C)c(OC)c1 (centres undefined)	-0.155% (inactive)
O=C(NCCc1ccc(F)cc1)c1ccc2nccnc2c1	1.21% (inactive)
Cc1ccc(NC(=O)CSc2nc3c([nH]c4ccccc43)c(=O)n2-c2ccccc2)cc1Cl	0.276% (inactive)
COc1ccccc1CNC(=O)C(=O)NCC(c1ccco1)S(=O)(=O)c1ccc(F)cc1 (centres undefined)	11.5% (inactive)
O=C(Nc1nnc(C2CC(=O)N(c3ccc(Cl)cc3)C2)s1)c1ccco1 (centres undefined)	-13.1% (inactive)
Cc1ccc(-n2cnc3cc(C(=O)NCCC4=CCCCC4)ccc32)cc1Cl	9.63% (inactive)
Nc1nc(NCC2CCCO2)nc(Nc2ccccc2F)c1[N+](=O)[O-] (centres undefined)	31.9% (active)
COc1cc(CNC(=O)c2cc3n(n2)CCCN(Cc2cccc(F)c2)C3=O)cc(OC)c1OC	7.44% (inactive)
CC(C)c1ccc(C(=O)NCCCc2ccccc2)cc1	-14.7% (inactive)
CCOc1ccc(CNCc2c(C(=O)O)c(C)n(Cc3cccc(OC)c3)c2C)cc1OC	-3.84% (inactive)
CCn1c2ccccc2c2cc(CN3CCN(Cc4cccc(Cl)c4)CC3)ccc21	-11.2% (inactive)
COc1ccc(NC(C)=O)cc1NC(=O)CN1CCN(c2ccc(F)cc2)CC1	-0.119% (inactive)
CCCCS(=O)(=O)c1oc(-c2cccs2)nc1S(=O)(=O)c1ccccc1	3.55% (inactive)
